This note sets out measurements from the supplement of paper PMC10941209.

This assay relates to HFF. The experiment in a line: cell viability relative to DMSO control; higher = less cytotoxic. Particulars: 1 µM; 72 h. The method, then:
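Single-dose cytotoxicity screen of the MMV Pandemic Response Box at 1 uM on human foreskin fibroblasts (HFF), 72 h at 37 C. Viability measured by MTT (OD 550 nm) and normalised to the DMSO control (% survival).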
Compound `NC1(C(=O)O)CCP(=O)(O)CC1` (stereo not drawn) registered a cell viability of 63.1%.

As for `COC(=O)Nc1nc2ccccc2[nH]1`, the cell viability is 66.4%.

In the case of `CC(C)Oc1cccc(NC(=O)c2ccccc2C(F)(F)F)c1`, the cell viability amounted to 70.5%.

`COc1cc(C(C)(C)CCCC(C)C)cc(OC)c1OC`: the cell viability was 61%.

Turning to `C[C@H]1CC[C@]2(NC1)O[C@H]1C[C@H]3[C@@H]4CC[C@H]5C[C@@H](O)CC[C@]5(C)[C@H]4CC[C@]3(C)[C@H]1[C@@H]2C`, the cell viability came out at 73.1%.

As for `Nc1c(C(=O)NCc2ccco2)c2nc3ccccc3nc2n1CCN1CCCCC1`, the cell viability is 64.1%.

As to `CCCCc1ccc(C(=O)O)nc1`, the cell viability was determined as 56.4%.

Compound `CN1C(=O)C(c2ccccc2)C(=O)N(c2ccccc2)c2cc(C(F)(F)F)ccc21` (stereo not drawn) came in with a cell viability of 66.3%.

On to `O=C(NC12CC3CC(CC(C3)C1)C2)c1cc2ccccc2[nH]1`, for which the cell viability came to 83.6%.

Take `CCN1CCN(Cc2nc3ccc([N+](=O)[O-])cc3c(=O)n2-c2ccccc2F)CC1`: the cell viability was found to be 62.2%.

On to `C[N+]1(C)CCCC(OC(=O)C(O)(c2ccccc2)c2ccccc2)C1` (stereo not drawn), for which the cell viability stood at 69.6%.

Compound `COc1ccccc1CN[C@H]1C2CCN(CC2)[C@H]1C(c1ccccc1)c1ccccc1` displayed a cell viability of 58.7%.

`C[C@@]1(O)[C@H](O)[C@@H](CO)O[C@H]1n1ccc2c(N)ncnc21` registered a cell viability of 68.5%.
